The values that follow come from ChEMBL document CHEMBL1961873, “Compounds: GSK PKIS; Assays: Nanosyn kinase panel” (2012).

Assay [1] addresses Sphingosine kinase 1 (Homo sapiens) (UniProt Q9NYA1). The following applies: at 1 µM.
Assay [2] addresses T1, Sphingosine kinase 2 (Homo sapiens) (UniProt Q9NRA0).
T1 sequence (whole entry): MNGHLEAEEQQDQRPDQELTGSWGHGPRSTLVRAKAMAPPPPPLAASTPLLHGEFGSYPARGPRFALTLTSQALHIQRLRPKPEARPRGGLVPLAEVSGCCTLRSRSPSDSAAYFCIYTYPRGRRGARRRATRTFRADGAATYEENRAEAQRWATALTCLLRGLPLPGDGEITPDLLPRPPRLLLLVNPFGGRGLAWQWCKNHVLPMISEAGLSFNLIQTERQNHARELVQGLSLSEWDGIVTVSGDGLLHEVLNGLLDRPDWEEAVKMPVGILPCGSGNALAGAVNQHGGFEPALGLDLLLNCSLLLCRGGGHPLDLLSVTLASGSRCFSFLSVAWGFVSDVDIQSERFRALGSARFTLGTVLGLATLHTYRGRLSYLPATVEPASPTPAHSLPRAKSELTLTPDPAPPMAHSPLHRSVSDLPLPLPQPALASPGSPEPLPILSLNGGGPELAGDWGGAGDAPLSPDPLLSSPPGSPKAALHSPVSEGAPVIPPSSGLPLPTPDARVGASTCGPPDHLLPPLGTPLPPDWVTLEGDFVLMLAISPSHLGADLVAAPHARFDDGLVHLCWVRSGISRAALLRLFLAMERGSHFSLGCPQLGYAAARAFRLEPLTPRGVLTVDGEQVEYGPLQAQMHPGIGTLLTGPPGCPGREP
The following applies: at 0.1 µM.

For assay [3], the target named is T1, Sphingosine kinase 2 (Homo sapiens). The following applies: at 1 µM.
Assay [4] has as its target Casein kinase II subunit alpha (Homo sapiens) (UniProt P68400). The following applies: at 0.1 µM.
Assay [5] shares this target. The following applies: at 1 µM.
For assay [6], the target named is T2, Inhibitor of nuclear factor kappa-B kinase subunit alpha (Homo sapiens) (UniProt O15111).
T2 sequence (whole entry): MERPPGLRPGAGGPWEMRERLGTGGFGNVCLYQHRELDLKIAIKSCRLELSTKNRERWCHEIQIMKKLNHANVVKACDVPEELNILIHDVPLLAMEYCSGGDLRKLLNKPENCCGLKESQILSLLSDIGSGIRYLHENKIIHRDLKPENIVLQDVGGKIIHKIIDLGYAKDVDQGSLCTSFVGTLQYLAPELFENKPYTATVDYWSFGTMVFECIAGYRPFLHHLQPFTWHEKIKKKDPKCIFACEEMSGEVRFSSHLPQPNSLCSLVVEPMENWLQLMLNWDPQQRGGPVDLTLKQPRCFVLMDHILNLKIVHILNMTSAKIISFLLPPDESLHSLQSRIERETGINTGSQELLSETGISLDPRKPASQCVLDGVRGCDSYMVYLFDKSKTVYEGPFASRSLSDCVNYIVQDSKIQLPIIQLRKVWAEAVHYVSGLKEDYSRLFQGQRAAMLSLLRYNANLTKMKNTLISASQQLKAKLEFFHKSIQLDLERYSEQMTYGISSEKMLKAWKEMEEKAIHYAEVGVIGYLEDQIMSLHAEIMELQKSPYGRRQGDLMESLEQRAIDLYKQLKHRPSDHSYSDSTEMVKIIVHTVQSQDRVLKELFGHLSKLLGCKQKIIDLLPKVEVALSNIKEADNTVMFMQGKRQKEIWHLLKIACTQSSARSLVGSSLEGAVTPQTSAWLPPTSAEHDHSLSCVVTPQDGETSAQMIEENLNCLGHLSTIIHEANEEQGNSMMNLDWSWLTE
The following applies: at 0.1 µM.

Assay [7] has as its target T2, Inhibitor of nuclear factor kappa-B kinase subunit alpha (Homo sapiens). The following applies: at 1 µM.
Assay [8] addresses T3, Inhibitor of nuclear factor kappa-B kinase subunit beta (Homo sapiens) (UniProt O14920).
T3 sequence (whole entry): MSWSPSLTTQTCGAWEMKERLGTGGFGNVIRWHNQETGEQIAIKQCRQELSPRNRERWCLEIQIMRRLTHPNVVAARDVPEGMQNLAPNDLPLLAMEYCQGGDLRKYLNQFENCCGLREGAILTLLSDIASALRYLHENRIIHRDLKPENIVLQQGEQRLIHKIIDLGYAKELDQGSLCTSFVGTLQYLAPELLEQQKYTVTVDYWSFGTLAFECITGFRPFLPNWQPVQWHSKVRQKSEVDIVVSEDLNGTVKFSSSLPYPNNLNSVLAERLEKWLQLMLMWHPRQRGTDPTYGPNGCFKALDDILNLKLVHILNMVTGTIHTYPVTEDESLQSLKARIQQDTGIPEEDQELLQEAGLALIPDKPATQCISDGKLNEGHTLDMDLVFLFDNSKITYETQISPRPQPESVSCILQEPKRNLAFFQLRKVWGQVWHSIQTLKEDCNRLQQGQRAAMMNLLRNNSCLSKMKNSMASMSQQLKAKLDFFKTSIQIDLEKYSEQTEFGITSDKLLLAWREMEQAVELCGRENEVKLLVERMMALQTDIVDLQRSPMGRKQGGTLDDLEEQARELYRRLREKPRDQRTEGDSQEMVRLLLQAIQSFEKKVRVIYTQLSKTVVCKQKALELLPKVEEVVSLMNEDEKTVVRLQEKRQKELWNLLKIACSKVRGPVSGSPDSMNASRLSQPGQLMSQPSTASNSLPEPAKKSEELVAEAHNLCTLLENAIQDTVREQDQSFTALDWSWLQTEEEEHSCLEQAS
The following applies: at 0.1 µM.

Assay [9] deals with T3, Inhibitor of nuclear factor kappa-B kinase subunit beta (Homo sapiens). The following applies: at 1 µM.
Assay [10] deals with T4, Inhibitor of nuclear factor kappa-B kinase subunit epsilon (Homo sapiens) (UniProt Q14164).
T4 sequence (whole entry): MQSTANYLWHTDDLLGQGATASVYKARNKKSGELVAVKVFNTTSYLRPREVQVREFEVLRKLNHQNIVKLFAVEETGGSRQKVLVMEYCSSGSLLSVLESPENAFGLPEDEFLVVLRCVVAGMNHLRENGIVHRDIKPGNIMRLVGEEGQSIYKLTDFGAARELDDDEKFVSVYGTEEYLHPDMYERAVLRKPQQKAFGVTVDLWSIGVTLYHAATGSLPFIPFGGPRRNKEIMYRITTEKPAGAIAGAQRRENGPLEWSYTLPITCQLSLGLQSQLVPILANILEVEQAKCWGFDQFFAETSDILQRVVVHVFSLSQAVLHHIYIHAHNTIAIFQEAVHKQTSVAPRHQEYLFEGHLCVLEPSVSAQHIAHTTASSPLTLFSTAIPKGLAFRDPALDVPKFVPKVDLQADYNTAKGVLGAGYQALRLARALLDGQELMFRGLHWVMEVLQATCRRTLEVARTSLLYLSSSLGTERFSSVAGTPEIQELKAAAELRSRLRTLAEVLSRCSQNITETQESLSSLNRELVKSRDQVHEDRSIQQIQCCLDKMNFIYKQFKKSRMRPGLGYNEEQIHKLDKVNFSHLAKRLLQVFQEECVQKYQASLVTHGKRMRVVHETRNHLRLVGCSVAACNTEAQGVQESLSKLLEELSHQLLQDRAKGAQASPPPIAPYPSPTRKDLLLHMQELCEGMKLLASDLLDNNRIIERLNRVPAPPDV
The following applies: at 0.1 µM.

For assay [11], the target named is T4, Inhibitor of nuclear factor kappa-B kinase subunit epsilon (Homo sapiens). The following applies: at 1 µM.
Assay [12] concerns the target T5, Serine/threonine-protein kinase Nek1 (Homo sapiens) (UniProt Q96PY6).
T5 sequence (whole entry): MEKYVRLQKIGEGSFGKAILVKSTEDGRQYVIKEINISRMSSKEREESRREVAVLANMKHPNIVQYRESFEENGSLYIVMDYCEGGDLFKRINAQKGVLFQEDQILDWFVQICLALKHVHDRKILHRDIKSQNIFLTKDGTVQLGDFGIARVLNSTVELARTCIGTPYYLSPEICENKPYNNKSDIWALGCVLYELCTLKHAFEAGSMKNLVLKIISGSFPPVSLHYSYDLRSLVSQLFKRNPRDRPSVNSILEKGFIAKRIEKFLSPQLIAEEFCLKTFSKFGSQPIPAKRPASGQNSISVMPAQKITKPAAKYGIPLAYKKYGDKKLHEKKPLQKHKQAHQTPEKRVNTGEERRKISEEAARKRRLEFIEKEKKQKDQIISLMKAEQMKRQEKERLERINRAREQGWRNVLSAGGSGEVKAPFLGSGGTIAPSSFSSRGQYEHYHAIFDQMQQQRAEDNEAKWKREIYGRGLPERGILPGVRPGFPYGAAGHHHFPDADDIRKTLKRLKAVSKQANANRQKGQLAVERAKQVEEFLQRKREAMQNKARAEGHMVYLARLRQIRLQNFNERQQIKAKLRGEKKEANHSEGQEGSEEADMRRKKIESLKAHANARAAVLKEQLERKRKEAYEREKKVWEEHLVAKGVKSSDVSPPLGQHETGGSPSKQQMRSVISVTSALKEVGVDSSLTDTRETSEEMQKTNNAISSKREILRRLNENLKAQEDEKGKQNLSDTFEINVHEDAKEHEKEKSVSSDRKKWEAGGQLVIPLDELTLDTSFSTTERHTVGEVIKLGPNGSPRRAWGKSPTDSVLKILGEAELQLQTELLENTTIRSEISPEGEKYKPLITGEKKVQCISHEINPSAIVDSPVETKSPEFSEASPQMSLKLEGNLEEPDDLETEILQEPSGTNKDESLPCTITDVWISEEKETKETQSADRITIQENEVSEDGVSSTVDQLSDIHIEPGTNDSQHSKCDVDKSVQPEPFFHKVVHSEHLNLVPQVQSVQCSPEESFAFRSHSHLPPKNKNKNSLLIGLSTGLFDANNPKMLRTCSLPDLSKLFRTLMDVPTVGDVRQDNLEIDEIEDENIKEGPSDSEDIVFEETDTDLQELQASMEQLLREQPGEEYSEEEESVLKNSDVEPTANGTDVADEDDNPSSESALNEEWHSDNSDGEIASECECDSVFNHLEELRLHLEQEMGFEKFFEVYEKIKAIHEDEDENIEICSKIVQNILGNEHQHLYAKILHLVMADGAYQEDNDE
The following applies: at 0.1 µM.

Assay [13] has as its target T5, Serine/threonine-protein kinase Nek1 (Homo sapiens). The following applies: at 1 µM.
In assay [14] the target is T6, Serine/threonine-protein kinase Nek2 (Homo sapiens) (UniProt P51955).
T6 sequence (whole entry): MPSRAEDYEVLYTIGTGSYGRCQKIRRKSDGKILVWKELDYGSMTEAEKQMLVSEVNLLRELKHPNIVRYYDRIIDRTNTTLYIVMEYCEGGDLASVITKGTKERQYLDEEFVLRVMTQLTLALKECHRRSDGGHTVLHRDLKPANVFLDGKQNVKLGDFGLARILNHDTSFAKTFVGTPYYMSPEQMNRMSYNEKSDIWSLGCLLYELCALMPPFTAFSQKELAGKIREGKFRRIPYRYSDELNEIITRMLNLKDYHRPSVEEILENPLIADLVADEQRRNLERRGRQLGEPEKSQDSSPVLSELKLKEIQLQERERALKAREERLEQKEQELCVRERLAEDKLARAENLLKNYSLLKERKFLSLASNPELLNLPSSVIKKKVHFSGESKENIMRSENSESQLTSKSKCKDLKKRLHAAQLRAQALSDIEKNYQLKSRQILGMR
The following applies: at 0.1 µM.

Assay [15] addresses T6, Serine/threonine-protein kinase Nek2 (Homo sapiens). The following applies: at 1 µM.
In assay [16] the target is Serine/threonine-protein kinase Nek6 (Homo sapiens) (UniProt Q9HC98). The following applies: at 0.1 µM.
Sequence of Serine/threonine-protein kinase Nek6 (Homo sapiens) (Q9HC98 whole entry): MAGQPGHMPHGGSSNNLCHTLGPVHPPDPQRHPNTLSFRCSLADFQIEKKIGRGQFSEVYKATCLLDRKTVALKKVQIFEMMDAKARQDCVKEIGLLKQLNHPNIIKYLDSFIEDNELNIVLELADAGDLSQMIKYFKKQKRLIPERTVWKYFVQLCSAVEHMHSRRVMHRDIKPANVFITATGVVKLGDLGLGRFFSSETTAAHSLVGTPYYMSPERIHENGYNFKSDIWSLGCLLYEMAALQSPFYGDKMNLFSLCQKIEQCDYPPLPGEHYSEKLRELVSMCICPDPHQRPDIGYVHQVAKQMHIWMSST
Assay [17] shares this target. The following applies: at 1 µM.
The target in assay [18] is Serine/threonine-protein kinase Nek7 (Homo sapiens) (UniProt Q8TDX7). The following applies: at 0.1 µM.
Sequence of Serine/threonine-protein kinase Nek7 (Homo sapiens) (Q8TDX7 whole entry, looked up): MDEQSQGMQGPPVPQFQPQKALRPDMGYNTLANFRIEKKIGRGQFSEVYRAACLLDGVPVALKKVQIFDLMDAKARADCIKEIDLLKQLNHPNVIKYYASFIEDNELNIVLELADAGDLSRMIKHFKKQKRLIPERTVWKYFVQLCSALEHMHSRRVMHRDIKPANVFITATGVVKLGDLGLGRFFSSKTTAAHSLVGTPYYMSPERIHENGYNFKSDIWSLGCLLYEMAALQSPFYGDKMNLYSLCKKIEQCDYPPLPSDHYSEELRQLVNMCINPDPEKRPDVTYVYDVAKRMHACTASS
Assay [19] shares this target. The following applies: at 1 µM.
For assay [20], the target named is T7, Serine/threonine-protein kinase Nek9 (Homo sapiens) (UniProt Q8TD19).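 Further: reported value is the mean percent inhibition of NEK9.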
T7 sequence (whole entry): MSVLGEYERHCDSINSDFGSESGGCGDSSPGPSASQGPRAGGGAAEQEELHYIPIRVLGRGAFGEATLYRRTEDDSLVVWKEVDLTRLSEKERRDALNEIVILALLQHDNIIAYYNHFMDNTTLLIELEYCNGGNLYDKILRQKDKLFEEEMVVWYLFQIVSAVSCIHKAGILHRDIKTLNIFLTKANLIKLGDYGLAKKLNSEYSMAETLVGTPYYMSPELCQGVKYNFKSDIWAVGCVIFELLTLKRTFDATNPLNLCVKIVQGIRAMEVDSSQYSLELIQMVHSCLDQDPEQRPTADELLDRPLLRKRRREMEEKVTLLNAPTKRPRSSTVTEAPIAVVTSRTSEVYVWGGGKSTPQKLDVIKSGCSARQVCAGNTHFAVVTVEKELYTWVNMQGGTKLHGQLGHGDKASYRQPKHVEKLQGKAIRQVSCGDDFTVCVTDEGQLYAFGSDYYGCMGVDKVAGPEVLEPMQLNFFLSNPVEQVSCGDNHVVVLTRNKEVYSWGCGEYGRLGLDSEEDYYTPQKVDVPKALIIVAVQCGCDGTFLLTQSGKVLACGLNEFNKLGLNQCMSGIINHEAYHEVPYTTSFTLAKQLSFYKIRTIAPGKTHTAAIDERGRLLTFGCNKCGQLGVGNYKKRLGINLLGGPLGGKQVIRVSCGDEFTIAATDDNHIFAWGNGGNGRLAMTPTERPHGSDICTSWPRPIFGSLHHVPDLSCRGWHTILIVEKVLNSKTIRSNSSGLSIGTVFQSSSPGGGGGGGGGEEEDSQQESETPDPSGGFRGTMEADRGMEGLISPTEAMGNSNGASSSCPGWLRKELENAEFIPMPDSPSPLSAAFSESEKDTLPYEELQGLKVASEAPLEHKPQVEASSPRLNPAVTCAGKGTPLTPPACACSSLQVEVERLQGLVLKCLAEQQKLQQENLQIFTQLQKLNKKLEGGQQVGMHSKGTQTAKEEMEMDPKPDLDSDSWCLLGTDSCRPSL
The following applies: at 0.1 µM.

Sequence of Casein kinase II subunit alpha (Homo sapiens) (P68400 whole entry, looked up): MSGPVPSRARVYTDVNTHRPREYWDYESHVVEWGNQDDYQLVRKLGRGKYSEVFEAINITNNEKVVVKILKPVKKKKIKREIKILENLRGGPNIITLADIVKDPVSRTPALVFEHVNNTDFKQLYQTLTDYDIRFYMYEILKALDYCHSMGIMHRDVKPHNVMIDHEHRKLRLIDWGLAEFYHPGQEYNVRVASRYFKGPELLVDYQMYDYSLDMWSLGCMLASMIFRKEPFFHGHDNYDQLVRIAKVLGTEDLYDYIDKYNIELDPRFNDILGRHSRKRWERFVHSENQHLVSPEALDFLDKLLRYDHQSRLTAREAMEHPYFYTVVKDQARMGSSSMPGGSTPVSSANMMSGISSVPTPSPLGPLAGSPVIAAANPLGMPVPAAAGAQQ
Sequence of Sphingosine kinase 1 (Homo sapiens) (Q9NYA1 whole entry): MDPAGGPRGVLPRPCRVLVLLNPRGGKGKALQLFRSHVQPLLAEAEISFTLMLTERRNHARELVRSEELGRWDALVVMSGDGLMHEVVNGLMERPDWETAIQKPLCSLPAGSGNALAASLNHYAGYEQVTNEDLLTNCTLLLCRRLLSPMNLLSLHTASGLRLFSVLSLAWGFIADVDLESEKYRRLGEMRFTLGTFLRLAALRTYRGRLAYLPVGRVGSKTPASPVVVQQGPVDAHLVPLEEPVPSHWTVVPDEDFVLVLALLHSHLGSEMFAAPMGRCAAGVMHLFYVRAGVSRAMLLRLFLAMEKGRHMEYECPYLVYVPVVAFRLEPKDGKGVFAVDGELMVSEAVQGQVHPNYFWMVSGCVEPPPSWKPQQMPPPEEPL

For `Fc1cccc(COc2ccc(Nc3ncncc3C#Cc3ccccc3)cc2Cl)c1`, the inhibition – broadly, the drop in the measured response relative to a control, in per cent – in assay [1] is -2.79%; in [2], -1.37%; in assay [3], 0.98%; in assay [4], 4.56%; in [5], 11.3%; in assay [6] it was 6.1%. Further, the inhibition in [7] worked out at 4.54%; in assay [8], 8.5%; in assay [9], 9.35%; in [10], 7.72%; in assay [11] it was 8.55%; in [12], 3.31%. The inhibition worked out at 4.09% in [13]; 5.61% in assay [14]; 4.52% in [15]; 1.91% in [16]; 3.93% in assay [17]; 2.36% in assay [18]. In addition, the inhibition in [19] was determined as 2.64%; in assay [20], 10.8%.
